# IL-1B inflam inh: qHTS for Inhibitors of Inflammasome Signaling: IL-1-beta AlphaLISA Primary Screen; THP-1 LPS/ATP IL-1B secretion, AlphaLISA, 16 h; hits give low values; activity change, % at 57.5 µM; 360,000 compounds, 4.7% hits; AID 743279, 2014; in the data active means activity change below about -50%; inconclusive means mostly about -30% to -49%; further: on the % scale 0 is the no-effect control and ±100 the full control effect
#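 THP-1 cells pretreated 1 hr with compounds (up to 57.5 uM final), then stimulated with LPS (250 ng/mL final) plus ATP (1.25 mM final); secreted IL-1B measured by AlphaLISA after 16 hr, decreased signal indicating inhibition.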
# TDP1 cell noCPT: qHTS for Inhibitors of human tyrosyl-DNA phosphodiesterase 1 (TDP1): qHTS in cells in absence of CPT; Potency, µM (titrated, usually from 46.2 µM), without a hit: at the highest dose activity change, negative = growth inhibition, most hits filed as inhibitors; 420,000 compounds, 15% hits; AID 686978, 2013; DT40 Tdp1-/- hTDP1 cells, no CPT, ATP luminescence, 48 h; further: potency means the concentration at half of the fitted maximal effect; on the % scale 0 is the no-effect control and ±100 the full control effect; nearly all actives have a fitted effect of over 55% in size
#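 Luminescent ATP content (CellTiter-Glo) served as the growth readout. Knockout chicken DT40 cells expressing human TDP1 were exposed to compounds without camptothecin for a minimum 48 hr at 37 °C.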
# D3 antag: qHTS of D3 Dopamine Receptor Antagonist: qHTS; D(3) dopamine receptor (Homo sapiens), P35462; D3R cells, DiscoveRx beta-arrestin luminescence, antagonist mode; hits give low values; max response, negative = inhibition, %; 360,000 compounds, 2.5% hits; AID 652054, 2013; in the data active means max response below about -50%; inconclusive means no clear call, values can overlap the other calls; further: on the % scale 0 is the no-effect control and ±100 the full control effect
# Target sequence (P35462 whole entry, looked up): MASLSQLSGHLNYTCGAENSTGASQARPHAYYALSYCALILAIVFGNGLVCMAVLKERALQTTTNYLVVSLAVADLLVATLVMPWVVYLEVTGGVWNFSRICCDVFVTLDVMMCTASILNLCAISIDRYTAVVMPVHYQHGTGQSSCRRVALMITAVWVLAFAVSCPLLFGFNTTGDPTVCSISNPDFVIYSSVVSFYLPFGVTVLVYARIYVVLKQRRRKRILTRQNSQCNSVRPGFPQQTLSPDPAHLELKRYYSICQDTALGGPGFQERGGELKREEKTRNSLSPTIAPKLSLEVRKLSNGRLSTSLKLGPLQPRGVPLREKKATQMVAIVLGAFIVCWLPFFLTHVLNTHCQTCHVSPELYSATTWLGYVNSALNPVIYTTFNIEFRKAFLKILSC
#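 Cells expressing the human receptor were seeded at 1500 cells/well, incubated overnight at 37 degrees C in 5% CO2, then exposed to library compounds with dopamine controls for 90 minutes at 37 degrees C before luminescent detection.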
# ClpP mod: qHTS Assay for Activators of ClpP; Potency, µM (series often up to 57.5 µM), for the others: top-dose activity change, negative = active; purified B. subtilis ClpP, FRET peptide cleavage, 20 min; 340,000 compounds, 1.9% hits; ATP-dependent Clp protease proteolytic subunit (Bacillus subtilis (strain 168)), P80244; AID 651965, 2013; active means well fitted falling curve with a large enough effect; inconclusive means small, poorly fitted or top-dose-only effect; inactive means no such curve, though single readings can be large or run the other way; further: potency means the concentration at half of the fitted maximal effect; the source files actives as falling curves though it sought activators and does not explain the sign; nearly all actives have a fitted effect of over 65% in size
#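 Purified B. subtilis ClpP, 10 microg/mL final in Tris/HCl pH8 with KCl, BSA, glycerol and Tween-20, cleaved an Abz/nitrotyrosine-quenched decapeptide. Fluorescence (ex 320, em 430) was read at 0 and 20 min at room temperature. Delta was normalized to 5.8 microM ADEP and DMSO/no-enzyme controls.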
# DT40 TDP1 CPT: qHTS for Inhibitors of human tyrosyl-DNA phosphodiesterase 1 (TDP1): qHTS in cells in presence of CPT | chicken DT40 Tdp1-/-;hTDP1 cells + 20 nM CPT, ATP luminescence, 48 h | Potency, µM (highest dose often 46.2 µM), without a hit: at the highest dose activity change, negative = growth inhibition, most hits filed as inhibitors | 420,000 compounds, 12% hits; further: potency means the concentration at half of the fitted maximal effect; on the % scale 0 is the no-effect control and ±100 the full control effect; nearly all actives have a fitted effect of over 55% in size
#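 Chicken DT40 Tdp1-/- cells stably complemented with human TDP1 were seeded at 400 cells/well in medium containing 20 nM camptothecin, exposed to pin-transferred compounds, and grown at 37 °C for at least 48 hr. Viability was read as ATP luminescence.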
# DRD3 agonist: qHTS of D3 Dopamine Receptor Agonist: qHTS; D(3) dopamine receptor (Homo sapiens), P35462; D3R DiscoveRx beta-arrestin cells, luminescence, 90 min; max activation, %; 410,000 compounds, 0.58% hits; AID 652048, 2013; in the data active means max activation above about 30%; further: 0% is about no effect
#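 Agonist mode: compounds and dopamine controls were applied to plated cells for 90 min at 37 degrees C after an overnight attachment at 1500 cells/well. Luminescent read-out followed 30 - 60 minutes at room temperature with DiscoveRx detection reagent.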
# * hit, by the source's call; ? = inconclusive; . = not tested or not shown; [ ] = another dose, or the depositor's remark. Sampled rows, rich in hits. Any-hit rate of the full collection: about 21%. Unless noted, the call rests on the fitted dose curve; in most records, active means well fitted inhibition curve with a large enough effect; inconclusive means small, poorly fitted or top-dose-only effect; inactive means flat fitted curve, though single readings scatter.
SMILES,IL-1B inflam inh,TDP1 cell noCPT,D3 antag,ClpP mod,DT40 TDP1 CPT,DRD3 agonist
Cc1nc2ccccc2c(=O)n1/N=C/c1ccc(O)c(O)c1O,8,?,34,2%,?,5
O=C(NCCCOC(=O)c1ccccc1)c1ccccc1,7,-4%,9,.,-9%,1
COc1cccc(N2CC(C)Cn3c2nc2c3c(=O)n(CCN3CCOCC3)c(=O)n2C)c1 (centres undefined),-12,-20%,-64*,-14%,-4%,-5
CCCN(C(=O)c1cc2c(=O)oc3ccccc3c2s1)c1ccccc1C,.,?,.,-4%,18µM*,4
Cc1ccc(NC(=O)c2nc[nH]c2C(=O)Nc2ccc(C)cc2)cc1,-2,7.3µM*,5,2%,10µM*,-4
CN(C)CCNC(=S)Nc1ccc(Cl)cc1,13,-9%,-8,-1%,-4%,0
Cc1ccc(OC(=O)c2cc(-c3ccc4c(c3)OCCO4)on2)c(C)c1,.,-4%,.,?,-3%,11
O=C(CSc1nnc(COc2ccccc2)o1)NCCc1ccccc1,0,7.3µM*,0,-1%,8.2µM*,3
CCCCOC(=O)C1=C(C)NC2=C(C(=O)CCC2)C1c1cc(OC)ccc1OC (centres undefined),4,-30%,-5,-9%,-12%,-1
COc1ccc(CCn2c3c(c(=O)[nH]c2=S)CN(C)CN3)cc1OC,.,1%,.,-4%,10%,.
COc1c(C)cc(Br)cc1C(=O)Nc1cccc(-c2nc3ncccc3o2)c1,-21,21µM*,99,?,21µM*,3
O=C(O)c1cccc(NC(=O)c2ccc3c(c2)C(=O)N(c2ccccc2)C3=O)c1,5,-9%,-8,8.9µM*,6%,-23
CN(Cc1ccco1)Cc1cc(-c2ccnc3cc(Cl)ccc23)ccc1O,.,?,.,.,-21%[9.04 µM],.
CCOc1ccc(CNC(=O)CCS(=O)(=O)c2ccc3c(c2)NC(=O)CO3)cc1OC,0,24%,5,-1%,2%,4
Cc1ccc(-n2c(SCc3ccc([N+](=O)[O-])cc3)nc3ccccc3c2=O)cc1,5,?,-1,0%,?,5
CC(C)CC(COCc1ccc([N+](=O)[O-])cc1)N1CCN(C(=O)c2ccc(C(F)(F)F)cc2)CCC1=O (centres undefined),?,?,10,1%,18µM*,14
CCCSc1ncc(Cl)c(C(=O)N(Cc2cccc(Cl)c2)C2CCS(=O)(=O)C2)n1 (centres undefined),.,16µM*,.,1%,23µM*,-6
CCCCc1c(C)c2ccc(OCC(C)=O)cc2oc1=O,-2,?,1,4µM*,-7%,4
CCc1ccc2c(c1)c(N=NC1=NC(=O)CS1)c(O)n2CC,-6,?,-88*,0%,?,-23
O=C(CN(c1ccccc1)S(=O)(=O)c1ccccc1[N+](=O)[O-])N1CCCC1,-14,-14%,4,.,-1%,5
Cc1ccc(NC(=O)CN2C(=O)c3ccccc3Sc3ccc(C(=O)N4CCOCC4)cc32)c(Cl)c1,.,?,.,0%,-14%,2
CC(=O)Nc1cccc(NC(=O)c2cccc(OCc3ccccc3)c2)c1,68,18µM*,4,1%,21µM*,-5

# Bioassay records deposited in PubChem by National Center for Advancing Translational Sciences (NCATS).
